In experiment [1] the target is Tyrosine-protein kinase Yes (Homo sapiens) (UniProt P07947). In words: qHTS for small molecule inhibitors of Yes1 kinase: Primary Screen (AID 686947). Also: nearly all actives have a fitted effect of over 60% in size. Also: potency is read from the fitted curve at half-maximal effect. The method in brief: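 In this qHTS format, inhibition is expressed relative to DMSO controls with enzyme (maximum) and without enzyme (minimum). The 60 min room-temperature reaction uses 0.1 mM ATP, with ADP detected by luminescence.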
Sequence of Tyrosine-protein kinase Yes (Homo sapiens) (P07947 whole entry, looked up): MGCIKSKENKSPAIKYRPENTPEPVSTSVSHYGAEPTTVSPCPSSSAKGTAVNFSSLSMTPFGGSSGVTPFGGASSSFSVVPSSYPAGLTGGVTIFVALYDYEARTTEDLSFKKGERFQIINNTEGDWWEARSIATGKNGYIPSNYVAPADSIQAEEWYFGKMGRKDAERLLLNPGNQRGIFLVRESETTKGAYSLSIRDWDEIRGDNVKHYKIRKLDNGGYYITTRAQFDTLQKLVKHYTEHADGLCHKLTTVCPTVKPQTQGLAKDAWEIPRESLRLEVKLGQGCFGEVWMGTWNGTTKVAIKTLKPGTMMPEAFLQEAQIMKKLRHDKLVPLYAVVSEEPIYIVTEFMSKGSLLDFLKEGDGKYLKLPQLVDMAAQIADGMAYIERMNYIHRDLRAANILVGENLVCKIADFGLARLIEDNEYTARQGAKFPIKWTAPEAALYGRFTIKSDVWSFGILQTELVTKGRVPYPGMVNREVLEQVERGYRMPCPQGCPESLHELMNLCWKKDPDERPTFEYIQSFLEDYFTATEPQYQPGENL
For orientation: qHTS replaces the single test concentration by a dilution series.

Experiment [2] can be described thus: qHTS for small molecule inhibitors of Yes1 kinase: Counter Assay (AID 686950).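 Also: no kinase present so only ADP-Glo detection of a fixed ADP amount is tested; luminescence from ADP-Glo reporting ADP in a fixed ATP and ADP mixture; series mostly up to about 77 µM.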 An outline of the steps: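 ADP-Glo luminescence read after a 60 min room-temperature incubation of compound with an ATP/ADP mix (0.08 mM/0.02 mM) and no kinase, following a 20 min compound preincubation. Signal scaled between ATP+ADP (max) and 0.1 mM ATP-only (min) wells; Tris pH 7.5, Mg2+, DTT.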

Where “and” joins values, the source holds several entries; their conditions need not be identical. Equal entries are not always repeated. Records with an inconclusive call do not appear. Where a call stands in place of a potency, no number is given. Some compounds were tested as several samples or in several runs, with calls that do not always agree. Calls of active or inactive are those of the source. Calls follow the shape of the dose curve; as a rule, active = well fitted curve in the direction sought with a large enough effect; inconclusive = small, poorly fitted or top-dose-only effect, or another doubt; inactive = no such curve, though single readings can be large; an effect the other way counts as inactive or inconclusive.

`N#Cc1c(NC(=O)c2ccc(F)cc2)sc2c1CCCC2`: in experiment [1], the Potency result was “inactive”. The molecule was called inactive in experiment [2].

Consider `Cc1ccc(O)cc1Nc1ccnc2ccc(S(C)(=O)=O)cc12`, for which the Potency in experiment [1] is 0.0021 µM (active). Besides, the molecule was called inactive in experiment [2].

Consider `COC(=O)Nc1nc2ccc(Sc3ccc(NC(=O)Nc4cc(C(F)(F)F)ccc4F)cc3)cc2[nH]1`, for which the Potency result in experiment [1] is “inactive”. For the same molecule, the result in experiment [2] was inactive.

On to `CCn1c(-c2nonc2N)nc2cncc(C(=O)N3CCNCC3)c21`, for which, in experiment [1], the Potency was 1.46 µM (active). Further, the molecule was called inactive in experiment [2].

In the case of `O=C(Nc1n[nH]c2nc(-c3ccco3)c(Br)cc12)C1CC1`, the Potency in experiment [1] was 8.23 µM (active).

For the molecule `O=S1CCN(Cc2ccc(-c3ccc4ncnc(Nc5ccc(OCc6cccc(F)c6)c(Cl)c5)c4c3)o2)CC1`, the Potency in experiment [1] was 2.07 µM (active). Also, in experiment [2], the molecule was called inactive.

`Nc1ncc(-c2cccc(S(N)(=O)=O)c2)c2scc(-c3ccc(F)c(Cl)c3)c12`: the Potency in experiment [1] was 0.368 µM (active). The result in experiment [2] was inactive.

For `NS(=O)(=O)c1cccc(-c2cc3ccncc3cc2OCc2ccccc2)c1`, in experiment [1], the Potency result is “inactive”. Further, the molecule was classed as inactive in experiment [2].

For the molecule `Nc1nc(-c2cccc(Cl)c2)c(-c2ccc3ncccc3n2)s1`, in experiment [1], the Potency was 1.16 µM (active). Also, the molecule was called inactive in experiment [2].

As to `Cc1ccc(C(=O)NC2CC2)cc1-c1ccc2[nH]ncc2c1`, the Potency entry in experiment [1] was “inactive”. Further, the result in experiment [2] was inactive.

For `COc1cccc(-n2ncc3c(NN=Cc4ccncc4)ncnc32)c1`, the Potency in experiment [1] was 0.0923 µM (active). For the same molecule, the molecule was classed as inactive in experiment [2].

Consider `COc1ccccc1Nc1ncc(-c2ccccc2)o1`, for which the Potency in experiment [1] is 9.23 µM (active). Moreover, the molecule was called inactive in experiment [2].

With `COc1cc(Nc2ncc(-c3ccccc3)o2)cc(OC)c1OC`, the Potency in experiment [1] was 0.328 µM (active). Also, the molecule was classed as inactive in experiment [2].

Regarding `CC1=C(C(=O)Nc2cc(Cl)c3[nH]ncc3c2)C(c2ccc(C(F)(F)F)cc2)CC(=O)N1` (stereo unspecified), the Potency in experiment [1] is 2.6 µM (active). In addition, the call in experiment [2] was inactive.

As to `CN1CCC(n2cnc(-c3ccc(F)cc3)c2-c2ccnc(Nc3ccccc3)n2)CC1`, in experiment [1], the Potency is 1.16 µM (active). Moreover, the outcome in experiment [2] was inactive.

As to `O=C1NC(=O)C(N2CCc3ccccc32)=C1c1ccc(Cl)cc1`, in experiment [1], the Potency entry was “inactive”. Besides, the outcome in experiment [2] was inactive.

For the molecule `CCOc1ccc2c(-c3ccnc(Nc4cccc(C(F)(F)F)c4)n3)cnn2n1`, the Potency result in experiment [1] is “inactive”.

With `CC1(C)CC(n2cnc(-c3ccc(F)cc3)c2-c2ccnc(N)n2)CC(C)(C)N1`, the Potency in experiment [1] is 5.19 µM (active). Also, the call in experiment [2] was inactive.

As for `CCn1c(-c2nonc2N)nc2c(C#CCN)ncc(OCCCN)c21`, in experiment [1], the Potency result was “inactive”. The molecule was called inactive in experiment [2].

`COc1ccccc1-c1cc(C=C2C(=O)Nc3ncc(Br)cc32)cc(Br)c1O`: the Potency in experiment [1] was 0.733 µM (active). The molecule was classed as inactive in experiment [2].

As for `OCc1ccc(-c2nc(-c3ccc4c(c3)OCO4)c(-c3ccccn3)[nH]2)cc1`, the Potency entry in experiment [1] was “inactive”. Further, the molecule was classed as inactive in experiment [2].

Take `CCn1c(-c2nonc2N)nc2c(C#CC(C)(C)O)nc(CN3CCCC3)cc21`: the Potency in experiment [1] was 23.2 µM (active). Also, the result in experiment [2] was inactive.

Take `Cc1cc(-c2ccccn2)cc(C)c1C=Cc1cncc(-c2nn[nH]n2)c1`: the Potency in experiment [1] is 2.07 µM (active).

On to `CC(Oc1cc(-n2cnc3ccc(OCC4CCN(C)CC4)cc32)sc1C(N)=O)c1ccccc1Cl` (stereo unspecified), for which the Potency in experiment [1] is 1.64 µM (active).

Take `CN(C)c1ccc2[nH]c(O)c(C=Nc3ccc(S(N)(=O)=O)cc3)c2c1`: the Potency in experiment [1] is 4.63 µM (active). In experiment [2], the result was inactive.

On to `CS(=O)(=O)CCNCc1ccc(-c2ccc3ncnc(Nc4ccc(OCc5ccccc5)c(C(F)(F)F)c4)c3c2)o1`, for which the Potency result in experiment [1] is “inactive”.

Regarding `CS(=O)(=O)CCNCc1coc(-c2ccc3ncnc(Nc4ccc(OCc5ccccc5)cc4)c3c2)c1`, in experiment [1], the Potency is 1.84 µM (active). Moreover, the outcome in experiment [2] was inactive.

Consider `COc1cc2c(cc1Nc1nc(N3CCc4ccccc43)c3cc[nH]c3n1)N(C(=O)CN(C)C)CC2`, for which, in experiment [1], the Potency result was “inactive”. The molecule was called inactive in experiment [2].

Take `c1ccc(-c2[nH]ncc2-c2ccnc(-c3ccc(OCCn4ccnc4)cc3)c2)nc1`: in experiment [1], the Potency was 4.63 µM (active). The outcome in experiment [2] was inactive.

For `COc1cc(Nc2nccc(Nc3ccc4c(C)[nH]nc4c3)n2)cc(OC)c1OC`, the Potency in experiment [1] was 0.0923 µM (active). The molecule was classed as inactive in experiment [2].

On to `COc1ccc(Nc2ncc(-c3ccccc3)o2)cc1OC`, for which the Potency in experiment [1] was 1.16 µM (active). In addition, the result in experiment [2] was inactive.

With `c1ccc(Oc2ccc(Nc3ncc(-c4ccccc4)o3)cc2)cc1`, the Potency entry in experiment [1] is “inactive”.

For the molecule `COc1ccc(-c2ccc3c(NC(=O)C4CC4)n[nH]c3n2)cc1`, in experiment [1], the Potency was 6.54 µM (active). The molecule was called inactive in experiment [2].

As to `Nc1ncnc2occ(-c3ccc(NC(=O)Nc4cc(C(F)(F)F)ccc4F)cc3)c12`, the Potency in experiment [1] was 2.07 µM (active) and inactive.

Consider `O=C(Nc1n[nH]c2nc(-c3ccco3)ccc12)C1CC1`, for which the Potency in experiment [1] is 2.32 µM (active). The molecule was called inactive in experiment [2].

Turning to `O=C(OC1CNC(C#Cc2cc3ncnc(Nc4ccc5c(cnn5Cc5ccccc5)c4)c3s2)C1)N1CCOCC1` (stereo unspecified), the Potency in experiment [1] is 1.04 µM (active). Moreover, in experiment [2], the outcome was inactive.

For `CN1CCC(C(=O)Nc2n[nH]c3nnc(-c4ccccc4)cc23)CC1`, the Potency in experiment [1] was 13 µM (active). Further, the call in experiment [2] was inactive.

As to `CC(Oc1cc(-n2cnc3ccc(OCC4CCN(C)CC4)cc32)sc1C(N)=O)c1ccccc1C(F)(F)F` (stereo unspecified), in experiment [1], the Potency is 1.46 µM (active). The molecule was called inactive in experiment [2].

For `Nc1nccc(-c2c(-c3ccc(F)cc3)ncn2C2CCNCC2)n1`, the Potency in experiment [1] is 2.07 µM (active) and 6.54 µM (active). Also, the call in experiment [2] was inactive.

The values above are taken from PubChem BioAssay (NCATS).
